This is part of a sample that, as a whole, favours compounds with a hit. Of some 79,000 tested, about 15% had one in any assay. Activity calls are given as the source filed them. Rule as the data show it: active = growth inhibition above about 70%; inactive = the rest. Where a SMILES comes first, the peptide text is derived from it. [ ]: non-standard residue; d: D form. ξ: configuration not given here. ξV = CC(C)C(N)C(=O)O
Columns and labels:
[1] = NCI Yeast Anticancer Drug Screen. Data for the rad50 strain (AID 155);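 also: 0% = growth of vehicle-only cultures of the same strain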; settings: S. cerevisiae rad50 strain growth inhibition; at 50.0 µM; stronger effect = higher value
Method in brief: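 Genetically altered yeast (DNA repair pathway); compound treatment; growth inhibition vs vehicle ctrl.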

[2] = NCI Yeast Anticancer Drug Screen. Data for the mec2-1 strain (AID 157); settings: S. cerevisiae mec2-1 strain, at 50.0 µM, stronger effect = higher value
Method in brief: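 Strain: mec2-1 (DNA repair/cell cycle alteration). Compound exposure, then growth measured; inhibition expressed relative to vehicle.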

[3] = NCI Yeast Anticancer Drug Screen. Data for the sgs1 mgt1 strain (AID 161);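 also: 0% = growth of cultures given vehicle only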; settings: S. cerevisiae sgs1 mgt1 strain, at 50.0 µM, stronger effect = higher value
Method in brief: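 Mutant yeast exposed to compound; growth scored against vehicle-only wells.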

[4] = NCI Yeast Anticancer Drug Screen. Data for the cln2 rad14 strain (AID 165);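 also: 0% = growth equal to vehicle treated cultures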; settings: S. cerevisiae cln2 rad14 strain, at 50.0 µM, stronger effect = higher value
Method in brief: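 Compounds are applied to the cln2 rad14 yeast strain, and growth is then compared with that of vehicle-treated cultures to give inhibition.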

[5] = NCI Yeast Anticancer Drug Screen. Data for the bub3 strain (AID 167); settings: S. cerevisiae bub3 mutant strain, at 50.0 µM, stronger effect = higher value
Method in brief: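 Yeast carrying a defined mutation is treated with each compound, and growth is compared with that of vehicle-exposed cells to give inhibition.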

[6] = NCI Yeast Anticancer Drug Screen. Data for the mlh1 rad18 strain (AID 175); settings: S. cerevisiae mlh1 rad18 strain growth inhibition; at 50.0 µM; stronger effect = higher value
Method in brief: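 Read-out is yeast growth inhibition, calculated against vehicle-only controls. The compound was applied to a strain engineered with DNA damage repair alterations.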

Measured: growth inhibition

C[N+](C)(C)C(C1=CCCC1=O)c1ccccc1 (stereo not given)
inactive: [1] 50% | [2] 43.3% | [3] 3.7% | [4] 26.9% | [5] 30.3% | [6] 43.6%

Cc1[nH]n(-c2ncc(C#N)c(=O)[nH]2)c(=O)c1CCO
inactive: [1] -8.75% | [2] -34.1% | [3] -16% | [4] -31.9% | [5] -11.8% | [6] -71.3%

O=C(NCCCCC[N+](CCCCCNC(=O)c1ccccc1)(CCCCCNC(=O)c1ccccc1)CCCCCNC(=O)c1ccccc1)c1ccccc1
inactive: [1] 3.65% | [2] 10.4% | [3] -15.2% | [4] -2.2% | [5] -1.65% | [6] -7.85%

O=C1C=C(Nc2ccccc2C(=O)CC(=O)C(=O)Nc2ccc(Cl)c(Cl)c2)c2ccccc2C1=O
inactive: [1] -14.1% | [2] 5.7% | [3] 3.2% | [4] -30.9% | [5] -24.2% | [6] -7.15%

O=c1n(-c2ccccc2)c(=O)n2c(-c3ccccc3)c(-c3ccccc3)n12
inactive: [1] 38.5% | [2] -23.7% | [3] -36.5% | [4] -12.6% | [5] -23.6% | [6] -30.8%

CCN(CC)CCOc1cccc(Oc2ccccc2)c1
inactive: [2] 62.7% | [4] 68.2% | [5] 53%
active: [1] 74% | [3] 72.8% | [6] 84%

CC(C)C(N)C(=O)NCC(=O)NCC(=O)O (stereo not drawn) (H-[ξV]-Gly-Gly-OH)
inactive: [1] -9.4% | [2] -22.2% | [3] -20.4% | [4] -8.15% | [5] -28.8% | [6] -23.4%

CCNN(CC)C(N)=O
inactive: [1] 5.2% | [2] -5% | [3] 0.4% | [4] 7.6% | [5] -13.2% | [6] -1.25%

CCCCC1(NN=C2CCCCC2)C(=O)N(c2ccccc2)N(c2ccccc2)C1=O
inactive: [1] -11.2% | [2] -6.2% | [3] -0.4% | [4] -0.75% | [5] -7.4% | [6] -8.65%

CCOC(=O)c1nc2ccccc2nc1NCc1ccc(OC)c(OC)c1
inactive: [1] 0.65% | [2] 13.1% | [3] -7.75% | [4] 19.7% | [5] -0.05% | [6] -11.4%

c1ccc(-c2coc(-c3ccccc3)n2)cc1
inactive: [1] 1.15% | [2] 8.65% | [3] 3.25% | [4] -2% | [5] -5.15% | [6] -10.2%

CC/C(=C/c1cccc([N+](=O)[O-])c1)C(=O)O
inactive: [1] -9.3% | [2] -23.9% | [3] 0% | [4] 6.1% | [5] -13.7% | [6] -0.2%

CC1(C)S[C@H](c2ccccc2C(=O)O)N[C@@H]1CC(=O)O
inactive: [1] -35.3% | [2] -6.9% | [3] -49.5% | [4] -21.7% | [5] -26.5% | [6] -31.4%

COc1cccc(C2c3cc4c(cc3OC(Nc3ccccc3)C2C)OCO4)c1OC (stereo not given)
inactive: [1] -28.4% | [2] 6.25% | [3] -28.1% | [4] 3.35% | [5] -36.9% | [6] -21.4%

O=C(CC(=O)n1nc(-c2ccccc2)c(N=Nc2ccccc2Cl)c1-c1ccccc1)Nc1ccc(Cl)cc1
inactive: [1] -9.5% | [2] 8.45% | [3] -3.95% | [4] 13.9% | [5] -18.7% | [6] -8.65%

CC(=O)[C@H]1CC[C@H]2[C@@H]3CC[C@@H]4CC(=O)CC[C@]4(C)[C@H]3[C@@H]3O[C@@H]3[C@]12C
inactive: [1] -13.2% | [2] 5.4% | [3] -11.1% | [4] -46% | [5] -1.1% | [6] 7.55%

NC(Cc1ccc(O)c(O)c1)P(=O)(O)O (stereo not given)
inactive: [1] -72.8% | [2] -38% | [3] -35.7% | [4] -5.75% | [5] -0.1% | [6] -27.8%

CCOC(=O)C1=NNCC1c1cccc(Cl)c1 (stereo not given)
inactive: [1] 12.5% | [2] -7.5% | [3] -3.7% | [4] -37.9% | [5] -13.2% | [6] -6.5%

NC(N)=NC(N)=Nc1ccccc1Br
inactive: [1] -20.9% | [2] -19.5% | [3] -4.4% | [4] -26.1% | [5] 7.05% | [6] -3.85%

CCOC(=O)c1cn(CC)c2ccc3ccsc3c2c1=O
inactive: [1] -18.2% | [2] -40.4% | [3] -15.5% | [4] 10.2% | [5] -9.4% | [6] -30.9%

C1CCC2C(C1)CCCC2CC1CCCC2CCCCC21 (stereo not given)
inactive: [1] -11.2% | [2] 1.1% | [3] -10.3% | [4] -17.5% | [5] -9.05% | [6] -4.65%

CCOC(=O)c1cc(/C=C/C(C)=C/C(=O)OC)oc1C
inactive: [1] 6.85% | [2] 1.4% | [3] -0.45% | [4] -13.3% | [5] 5.4% | [6] 1.25%

COc1ccc(-n2c(C)nc3c(cnn3CN3CCCCC3)c2=O)cc1
inactive: [1] 4% | [2] -0.95% | [3] -1.25% | [4] -4.05% | [5] 8.75% | [6] 13.5%

O=Cc1ccc(C(=O)O)cc1
inactive: [1] -1.35% | [2] -14.6% | [3] 0.25% | [4] -13.2% | [5] -12.8% | [6] -9.6%

Cc1ccc(C(C)C)cc1NC=O
inactive: [1] -6.55% | [2] -13.3% | [3] -20.1% | [4] 0.05% | [5] -2.6% | [6] 5.4%

O=C(CCC(CCC(=O)c1ccccc1)[N+](=O)[O-])c1ccccc1
inactive: [1] 3.15% | [2] -10.8% | [3] 7.65% | [4] 4.55% | [5] 14.2% | [6] 20.5%

COCC(C)OC(=O)c1ccccc1 (stereo not given)
inactive: [1] 23.8% | [2] -0.8% | [3] -9.9% | [4] -23.4% | [5] -14.9% | [6] 31.9%

O=C(O)c1c[nH]c2c(ccc3[nH]cc(C(=O)O)c(=O)c32)c1=O
inactive: [1] -14.1% | [2] -36.4% | [3] -33.2% | [4] -32.2% | [5] -40.7% | [6] -13.6%

CN(Cc1cnc2nc(N)nc(N)c2n1)c1ccc(C(=O)NC(CCCCN)C(=O)O)cc1 (stereo not given)
inactive: [1] -0.05% | [2] -9.4% | [3] -0.05% | [4] -15.8% | [5] -2.05% | [6] 30.9%

CC(C)CCCC(C)C1CCC2C3CC(=O)C4C=CCCC4(C)C3CCC12C (stereo not given)
inactive: [1] 39.1% | [2] 19.5% | [3] 27.6% | [4] 24% | [5] 2.65% | [6] 34%

CCOC(=O)C(C)(C)Oc1ccc2c(-c3ccc(Cl)cc3)cc(=O)oc2c1
inactive: [1] 9.05% | [2] -5.1% | [3] -2.5% | [4] 7.65% | [5] -11.9% | [6] 2.55%

COc1ccc(Nc2nc(N)nc3c2ncn3C2OC(CO)C(O)C2O)cc1 (stereo not given)
inactive: [1] -9.6% | [2] -17.9% | [3] -13.2% | [4] -7% | [5] 2.05% | [6] -11.5%

CN(C)CC1C2CCC(C2)C1O (stereo not given)
inactive: [1] 2.2% | [2] -20.6% | [3] -7.7% | [4] 8% | [5] -11.7% | [6] 4.4%

O=NNc1ccc(Sc2ccccc2)cn1
inactive: [1] 6.8% | [2] -9.2% | [3] -3.75% | [4] -8.55% | [5] -31.6% | [6] 10.6%

CNn1c(C)n[nH]c1=O
inactive: [1] 4.95% | [2] -15.8% | [3] 10.4% | [4] 20.6% | [5] 3.4% | [6] 17.1%

Nc1nc(-c2cc(C(c3ccccc3)c3ccccc3)nc(N)n2)cc(C(c2ccccc2)c2ccccc2)n1
inactive: [1] -6.45% | [2] 13.8% | [3] -24.6% | [4] 3.45% | [5] -2.3% | [6] 9.95%

CCOC(=O)[C@H]1Nc2ccc(Cl)cc2[C@H]2c3ccccc3O[C@H]21
inactive: [1] 4.85% | [2] -22.3% | [3] -23.1% | [4] 8.35% | [5] -19.7% | [6] -19.4%

OC1CCSc2ccccc21 (stereo not given)
inactive: [1] 28.6% | [2] 10.3% | [3] 23.9% | [4] 9.7% | [5] 23.6% | [6] 23.2%

[Cl][Pt+2][Cl].[NH-]C1CCCC1[NH-] (stereo not given)
inactive: [1] 13.8% | [2] 9% | [3] 20.9% | [4] 3.8% | [5] 21.9% | [6] 36.8%

CCc1nc(N)nc(N)c1-c1ccc(NC(C)c2ccccc2)c([N+](=O)[O-])c1 (stereo not given)
inactive: [1] 13.6% | [2] -8.4% | [3] 14.5% | [4] -1.1% | [5] 9.1% | [6] -7.6%

— PubChem BioAssay (NCI)
